Assay results as given in PubChem BioAssay (NCI).
Where “and” joins values, the source holds several entries; their conditions need not be identical. Equal values may be shown once. The panel holds about 83,000 compounds, 20% with a hit somewhere; the sample as a whole holds those more often.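 Cells were grown in 96-well plates and exposed to the test compound at a single concentration for 48 hours; results are reported as percent growth, with values below 10 considered active.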 Calls of active or inactive are those of the source.

Legend:
Test in all cases: NCI-60 one-dose screen, 48 h (100 = growth as untreated, 0 = no growth, -100 = all killed)
Settings in all cases: 10 µM unless noted
BT-549 breast = system: BT-549 breast
MDA-MB-435 melanoma = system: MDA-MB-435 melanoma
SW-620 colon = system: SW-620 colon
MCF7 breast = system: MCF7 breast
HCT-116 colon = system: HCT-116 colon
HCC-2998 colon = system: HCC-2998 colon
KM12 colon = system: KM12 colon

Structure (SMILES) | growth (BT-549 breast) | growth (MDA-MB-435 melanoma) | growth (SW-620 colon) | growth (MCF7 breast) | growth (HCT-116 colon) | growth (HCC-2998 colon) | growth (KM12 colon)
CC(=O)Nc1ccccc1-c1n[nH]c(=O)[nH]c1=O | 112% (inactive) | 97.9% (inactive) | 96.4% (inactive) | 101% (inactive) | 104% (inactive) | 116% (inactive) | 105% (inactive)
O=S(=O)(Nc1ccc(Cl)c(Cl)c1)c1ccc(-c2cnc(C3CC3)o2)cc1 | 56.2% (inactive) | -32.8% (active) | 12.8% (inactive) | 17.9% (inactive) | 26.1% (inactive) | 38.2% (inactive) | 20% (inactive)
O=c1onc(-c2ccccc2)c2ccccc12 | 118% (inactive) | 105% (inactive) | 103% (inactive) | 102% (inactive) | 113% (inactive) | 98.9% (inactive) | 110% (inactive)
COc1ccc(/C=N\N2CCOCC2)cc1OC1CCCC1 | 83.8% (inactive) | 106% (inactive) | 100% (inactive) | 93.2% (inactive) | 87.9% (inactive) | 112% (inactive) | 106% (inactive)
CCCCC/C=C\C/C=C/CCCCCCCCNC(=O)Nc1ccc([N+](=O)[O-])cc1 | 109% (inactive) | 68.3% (inactive) | 31.6% (inactive) | 103% (inactive) | 40% (inactive) | 95.3% (inactive) | 23.9% (inactive)
Clc1nc(-c2ccccn2)nc2sc3c(c12)CCCCCC3 | 85.1% (inactive) | 91.4% (inactive) | 102% (inactive) | 54% (inactive) | 84.5% (inactive) | 63.4% (inactive) | 91.6% (inactive)
CN(C)c1ccc(/C=C(\C#N)c2cc3ccccc3n2C)cc1 | 37.6% (inactive) | -26.9% (active) | 21% (inactive) | 15.1% (inactive) | 10.6% (inactive) | 20.1% (inactive) | 18.5% (inactive)
O=C(NC1CC1)c1cc2n(n1)CC(c1ccccc1)N2 (centres undefined) | 99.7% (inactive) | 99.4% (inactive) | 95.4% (inactive) | 85.9% (inactive) | 102% (inactive) | 101% (inactive) | 102% (inactive)
Brc1ccc(Br)nn1 | -69.7% (active) | -96.3% (active) | -100% (active) | -72.4% (active) | -97.3% (active) | -53.5% (active) | -50.7% (active)
COc1ccc(/C=C2\SC(=O)N(CN3CCN(c4cc5c(cc4F)c(=O)c(C(=O)O)cn5C4CC4)CC3)C2=O)cc1 | 86.4% (inactive) | 98% (inactive) | 99.8% (inactive) | 95.2% (inactive) | 85.7% (inactive) | 104% (inactive) | 103% (inactive)
C[C@H]1C(=O)C23CCC1C[C@@]21O[C@@H]2C(C)(C)C=CC(=O)C23COC1=O | 106% (inactive) | 107% (inactive) | 108% (inactive) | 99.5% (inactive) | 96.5% (inactive) | 104% (inactive) | 113% (inactive)
FC(F)(F)c1cc(CNc2nc(Cl)ncc2Br)cc(C(F)(F)F)c1 | 90% (inactive) | 45.9% (inactive) | 103% (inactive) | 93.3% (inactive) | 96.1% (inactive) | 97.8% (inactive) | 71.2% (inactive)
Cn1c2ccccc2c2nn(C(=O)c3ccccc3)c(=O)nc21 | 114% (inactive) | 105% (inactive) | 100% (inactive) | 101% (inactive) | 109% (inactive) | 107% (inactive) | 106% (inactive)
O=S(=O)(OCCO)c1ccccc1 | 105% (inactive) | 98.2% (inactive) | 101% (inactive) | 94.9% (inactive) | 104% (inactive) | 113% (inactive) | 103% (inactive)
NC(=O)c1cc(I)ccc1NC(=O)COc1ccccc1 | 69.3% (inactive) | -56% (active) | 23.5% (inactive) | 17.7% (inactive) | 19% (inactive) | 13.9% (inactive) | 19.9% (inactive)
CCN(CC)c1ccc(/C=C(\C#N)c2cc3ccccc3[nH]2)cc1 | 69.5% (inactive) | 1.8% (active) | 23.3% (inactive) | 23.7% (inactive) | 31.5% (inactive) | 77.8% (inactive) | 21.7% (inactive)
Cc1cc(C)c(S(=O)O)c(C)c1 | 104% (inactive) | 103% (inactive) | 103% (inactive) | 109% (inactive) | 109% (inactive) | 110% (inactive) | 112% (inactive)
O=C1Nc2ccc(Cl)cc2/C1=N/N=C(c1ccccc1)c1ccccc1 | 100% (inactive) | 99.8% (inactive) | 94.1% (inactive) | 100% (inactive) | 97.9% (inactive) | 102% (inactive) | 93.4% (inactive)
NNC1=N/C(=C\c2ccco2)C(Cl)=N1 | – | – | – | 16.5% [100 µM] (inactive) and -15.6% [100 µM] (active) | – | – | –
C=C1CC[C@@H]2[C@@](C)(CCC[C@]2(C)C(=O)O)[C@@H]1CC[C@H](CO)CCO | – | 109% (inactive) | 114% (inactive) | 101% (inactive) | 107% (inactive) | 108% (inactive) | 102% (inactive)
O=C1N/C(=C\c2ccccc2)c2ncccc21 | – | 109% (inactive) | 113% (inactive) | 80% (inactive) | 101% (inactive) | 109% (inactive) | 97.2% (inactive)
CC(=O)NC(CS/N=N/c1nc[nH]c1C(N)=O)C(=O)O (centres undefined) | – | – | – | 28.2% [100 µM] (inactive) and 6.86% [100 µM] (active) | – | – | –
Cc1cc2c3c(nc4ccccc42)C(=O)c2cccnc2-c3n1 | – | – | – | -74.8% [100 µM] (active) and -100% [100 µM] (active) | – | – | –

Structure (SMILES) | growth (BT-549 breast) | growth (MDA-MB-435 melanoma) | growth (SW-620 colon) | growth (MCF7 breast) | growth (HCT-116 colon) | growth (HCC-2998 colon) | growth (KM12 colon)
CCOC(=O)c1[nH]c2cc(Cl)ccc2c1[C@@H](C(=O)NC(C)(C)C)N(CC)C(=O)CCCCC#Cc1cccc2c1CN(C1CCC(=O)NC1=O)C2=O (some centres undefined) | 3.98% (active) | 18.1% (inactive) | 22.2% (inactive) | 12.5% (inactive) | 24.6% (inactive) | 6.54% (active) | 10.3% (inactive)
NS(=O)(=O)c1cc(Br)c2c(c1)S(=O)(=O)NCN2 | 108% (inactive) | 105% (inactive) | 109% (inactive) | 97.4% (inactive) | 108% (inactive) | – | 96.9% (inactive)
N#Cc1c(SCc2ccccc2)nc(-c2ccccc2)[nH]c1=S | – | – | – | 3.22% [100 µM] (active) and -27% [100 µM] (active) | – | – | –
Cc1nc(NN)c([N+](=O)[O-])c(NN)n1 | 107% (inactive) | 104% (inactive) | 104% (inactive) | 98.7% (inactive) | 99.2% (inactive) | – | 104% (inactive)
Cc1cc(N2CCCC2)c([N+](=O)[O-])cc1[N+](=O)[O-] | – | – | – | 65.2% [100 µM] (inactive) and 89% [100 µM] (inactive) | – | – | –
O=c1c2c(=NCCN3CCCC3)cc3c(=O)n(CCCN4CCOCC4)c(=O)c4c(-c5ccc(CN6CCCC6)cc5)cc(c(O)n1CCCN1CCOCC1)c2c4-3 | -50.9% (active) | -90.1% (active) | -45.2% (active) | -34.8% (active) | -23.8% (active) | -63.7% (active) | -47.7% (active)
N#Cc1cnn2c1n[n+]([O-])c1ccc(Cl)cc12 | – | – | – | 9.63% [100 µM] (active) and -99.2% [100 µM] (active) | – | – | –
C/C(Cl)=N/OC(=O)Nc1ccc(S(N)(=O)=O)c(C)c1 | – | – | – | -72.4% [100 µM] (active) and -89.8% [100 µM] (active) | – | – | –
N#Cc1c(=N)cc2c3ccccc3oc3c(C#N)c(N)[nH]c1c32 | – | – | – | 74.3% [100 µM] (inactive) and 24.3% [100 µM] (inactive) | – | – | –
CC(=O)OCC1=C(C)C[C@H]([C@@H](COC(C)=O)C2CCC3C4C[C@H]5O[C@]56CC=CC(=O)[C@]6(C)C4CC[C@@]32C)OC1=O (some centres undefined) | – | – | – | -69.8% [50 µM] (active) and -84.4% [50 µM] (active) | – | – | –
Cc1nc(NC(=O)COc2cccc(/C=C3\COc4ccccc4C3=O)c2)sc1C | -68.5% (active) | -44.5% (active) | -100% (active) | -58.7% (active) | -88.4% (active) | – | -92.4% (active)
Nc1nc(Nc2cc(F)c(Cl)c(F)c2)cc(=O)[nH]1 | – | – | – | 65.9% [100 µM] (inactive) and -23.3% [100 µM] (active) | – | – | –
CN(C)CCNc1ccc(NCC[N+](C)(C)Cc2ccc([N+](=O)[O-])cc2)c2c1C(=O)c1ccccc1C2=O | – | – | – | 6.38% [25 µM] (active) and -100% [25 µM] (active) | – | – | –
CCOC(=O)/C(C#N)=C(/NNc1ccccc1)c1ccncc1C(=O)O | – | – | – | 28.2% [100 µM] (inactive) and 39.1% [100 µM] (inactive) | – | – | –
CCCCOC(=O)C1CC[C@H]2[C@@H]3CCc4cc(OC(=O)c5cccc6c(=O)c7ccccc7[nH]c56)ccc4[C@H]3CC[C@]12C (some centres undefined) | – | – | – | -86.3% [50 µM] (active) and -100% [50 µM] (active) | – | – | –
O=C(c1cnn2c1NC(c1ccc(F)cc1)C2)N1CCCCC1 (centres undefined) | 110% (inactive) | 94.8% (inactive) | 102% (inactive) | 93.2% (inactive) | 98.2% (inactive) | 113% (inactive) | 106% (inactive)
COc1ccc(OC)c(/C=C2\Oc3cc(O)ccc3C2=O)c1 | 79.8% (inactive) | 82.7% (inactive) | 92.2% (inactive) | 94.2% (inactive) | 79.2% (inactive) | 99.3% (inactive) | 108% (inactive)
COC(=O)C(=O)C(C(=O)C(=O)Nc1ccccc1C(=O)OC)c1nc2ccc(C(=O)c3ccccc3)cc2[nH]c1=O (centres undefined) | – | – | – | 58.7% [100 µM] (inactive) and 7.77% [100 µM] (active) | – | – | –
Oc1ccc(/C=C/c2cc(O)cc3c2C(c2cc(O)cc(O)c2)C(c2ccc(O)c(O)c2)O3)cc1 (centres undefined) | – | – | – | -7.74% [100 µM] (active) and -48.3% [100 µM] (active) | – | – | –
c1ccc(-c2n(Cc3ccc4ccccc4n3)c3ccccc3[n+]2Cc2ccc3ccccc3n2)cc1 | -0.501% (active) | -12.7% (active) | 2.87% (active) | 1.36% (active) | 5.91% (active) | -3.47% (active) | -61.2% (active)
CCN1CCN(C(=S)SCC(=O)Nc2nc3ccc(OC)cc3s2)CC1 | 89.5% (inactive) | 107% (inactive) | 110% (inactive) | 96.3% (inactive) | 95.8% (inactive) | – | 90.6% (inactive)
CC1(C)CCCC(C)(C2CCC3(C)C2C(O)CC2C4(C)CCC(O)C(C)(C)C4C(O)CC23C)O1 (centres undefined) | – | – | – | -19.1% [100 µM] (active) and -85.7% [100 µM] (active) | – | – | –
COc1ccc(-c2[nH]ncc2Nc2cc(OC)c(OC)c(OC)c2)cc1 | 27.3% (inactive) | -11.7% (active) | 32.4% (inactive) | 23.1% (inactive) | 35.5% (inactive) | – | 32.5% (inactive)
